# Rows were chosen to be rich in hits. Some 3.1% of all compounds tested hit in one or more screens of this group.
# KKLEB cytotox: cytotoxicity in KKLEB CF airway cells, primary screen, cytotoxicity control for CF NF-kB inhibitor project, cell-based, uHTS, fluorescence assay plates | KKLEB CF airway cells viability, ATPlite luminescence, overnight; stronger effect = lower value; cells stimulated with P. aeruginosa culture filtrate | activity change (cytotoxicity), % at 5 µM | 360,000 tested, 0.36% active | AID 602141, 2011;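 active = corrected activity change at or below -50% at 5 µM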
# CF NFkB block: inhibitors of PAF-induced NF-kB signaling, primary screen, cell-based, GFP fluorescence, uHTS; AID 588850, 2011; KKLEB NF-kB-GFP reporter, GFP fluorescence overnight; 360,000 tested, 0.86% active; inhibition, % at 5 µM;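 active = at least 50% inhibition at 5 µM, scaled per plate between neutral and stimulator controls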;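 also: PAF is a Pseudomonas aeruginosa culture filtrate used as stimulus; plate controls were PAF-stimulated DMSO wells for no effect and unstimulated DMSO wells for full effect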
# HIF-2a block: HIF-2a reporter inhibitors, primary screen, luminescence, 786-0 RCC cells; 360,000 tested, 0.72% active; 786-0 RCC cells HIF-2a reporter, luciferase luminescence, overnight; AID 624352, 2012; inhibition, % at 18.8 µM;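 active = inhibition of the luminescence signal of 40% or more relative to plate controls, in a single-dose primary screen at 18.75 µM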
# PPC-1+TRAIL kill: compounds killing PPC-1 cancer cells with TRAIL present, primary screen, TRAIL potentiator project, ATPLite luminescence, uHTS; PPC-1 cells + TRAIL, ATPLite viability luminescence; cell killing (% activity), % at 4 µM or 5 µM; 220,000 tested, 0.41% active;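 active = cell killing above 50% in the first pass at 4 µM, then a duplicate retest at 5 µM averaging 50% or more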;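 also: plate controls were cells with TRAIL plus DMSO for no effect and medium-only wells lacking cells for full effect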
# C8 TRAIL sens: viability loss with TRAIL in NB7+C8 cells, primary screen, TRAIL sensitizer project, cell-based, ATPlite luminescence | inhibition (viability loss, TRAIL sensitization), % at 10 µM | 360,000 tested, 1% active;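 active = compounds causing at least 50% loss of cell viability in the single-dose screen, relative to plate controls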
# Peg3 promoter: Peg3 promoter-driven luciferase inhibitors, primary screen, cell-based, HeLa, luciferase luminescence; inhibition, % at 20 µM; 360,000 tested, 1.7% active; HeLa PEG-Prom luciferase reporter, overnight;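 active = inhibition of at least 50% at 20 µM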
# Mdm2-MdmX confirm: retested Mdm2-MdmX interaction blockers, confirmation, cell-based, luminescence, single concentration, set 2. 740 tested, 99% active. SaOS-2 split-luciferase Mdm2/MdmX complementation. AID 504601, 2011. shares compounds with HIF-2a block. inhibition, % at 8 µM;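 active = mean inhibition of the luminescence signal across two replicates at or above 26 percent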
# Target sequence (O15151 whole entry, looked up): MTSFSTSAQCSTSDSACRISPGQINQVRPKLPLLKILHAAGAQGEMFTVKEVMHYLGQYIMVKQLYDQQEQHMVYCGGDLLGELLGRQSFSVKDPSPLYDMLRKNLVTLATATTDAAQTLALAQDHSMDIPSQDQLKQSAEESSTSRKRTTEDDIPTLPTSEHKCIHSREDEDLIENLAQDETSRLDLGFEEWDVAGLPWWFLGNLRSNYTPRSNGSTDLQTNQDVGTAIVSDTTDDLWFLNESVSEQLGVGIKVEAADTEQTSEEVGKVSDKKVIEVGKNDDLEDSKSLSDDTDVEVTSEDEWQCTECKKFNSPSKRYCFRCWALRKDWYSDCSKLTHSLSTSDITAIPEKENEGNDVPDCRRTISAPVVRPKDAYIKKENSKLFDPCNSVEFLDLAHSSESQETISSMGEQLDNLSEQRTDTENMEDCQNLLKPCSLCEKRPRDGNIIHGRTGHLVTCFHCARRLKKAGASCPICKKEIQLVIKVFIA
# Target sequence (Q00987 whole entry, looked up): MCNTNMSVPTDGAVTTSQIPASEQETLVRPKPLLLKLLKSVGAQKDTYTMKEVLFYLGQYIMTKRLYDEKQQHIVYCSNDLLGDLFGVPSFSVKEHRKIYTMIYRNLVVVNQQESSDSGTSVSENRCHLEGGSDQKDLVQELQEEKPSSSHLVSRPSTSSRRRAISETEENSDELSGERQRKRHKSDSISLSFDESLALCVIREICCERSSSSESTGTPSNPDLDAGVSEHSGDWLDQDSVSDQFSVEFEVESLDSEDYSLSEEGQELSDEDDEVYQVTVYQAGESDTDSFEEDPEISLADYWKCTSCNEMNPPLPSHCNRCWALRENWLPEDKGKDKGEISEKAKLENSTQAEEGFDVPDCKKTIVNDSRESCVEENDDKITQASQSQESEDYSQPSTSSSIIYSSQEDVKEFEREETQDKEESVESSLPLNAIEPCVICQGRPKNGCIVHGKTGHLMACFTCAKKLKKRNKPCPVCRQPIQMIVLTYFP
# HIF-2a conf: HIF-2a reporter inhibitor retest, confirmation, luminescence, 786-0 RCC cells | shares compounds with HIF-2a block | HIF-2a luciferase reporter luminescence, overnight | inhibition, % at 18.8 µM | 1,800 tested, 56% active;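 active = mean inhibition across four replicates of at least 40 percent at the single tested concentration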
# HIF-1a cs: HIF-1a luciferase reporter signal reduction – MiaPaCa-2 cells, single concentration, counter-screen for HIF-2a inhibitor project, confirmation; shares compounds with HIF-2a block; MiaPaCa-2 HIF-1a luciferase reporter, desferoxamine, overnight; AID 651589, 2012; 1,800 tested, 72% active; inhibition, % at 18.8 µM;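 active = mean inhibition of the reporter signal across four replicates at the single tested dose of 50% or more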
# * = called active by the depositor; nt = no result given.
SMILES,KKLEB cytotox,CF NFkB block,HIF-2a block,PPC-1+TRAIL kill,C8 TRAIL sens,Peg3 promoter,HIF-2a conf,HIF-1a cs,others
O=C(NCCN1CCOCC1)/C(=C/c1ccco1)NC(=O)c1ccccc1,-12,16,9,nt,-19,7,nt,nt,
Cc1ccc(S(=O)(=O)Nc2ccc(O)c3ccccc23)c(C)c1,1,39,10,nt,2,12,nt,nt,
Cc1[nH]c2ccccc2c1/C=N/NC(=O)c1cc(-c2cccs2)[nH]n1,3,-2,-156,6,-17,25,nt,nt,
Cn1nnnc1Sc1ncnc2scc(-c3ccc(Cl)cc3)c12,-43,30,86*,nt,36,95*,99*,102*,Mdm2-MdmX confirm=103*
O=C(Nc1cccc(Cl)c1N1CCOCC1)c1ccc([N+](=O)[O-])o1,-7,18,12,-1,5,15,nt,nt,
COCc1cn(CC(C)n2c(=O)c3ccccc3n2Cc2cc(C(C)C)no2)nn1 (configuration not stated),nt,nt,7,nt,8,nt,nt,nt,
Cc1ccc(N=c2c([N+](=O)[O-])nn(-c3ccc4c(c3)OCCO4)n2O)cc1F,8,-15,70*,0,4,33,84*,94*,
N#C/C(=C\c1cc(Cl)ccc1O)C(=O)NC1CCCCC1,1,-4,-37,10,-10,-8,nt,nt,
Cc1cc2[nH]c3c4ccccc4nc(C)c3c2cc1C,-68*,-50,92*,nt,83*,106*,-4,105*,
Cc1ccc(C)c(S(=O)(=O)ON2C(=O)c3ccccc3C2=O)c1,-13,-8,68*,3,-5,56*,57*,2,
CNC(=O)NC(=O)COC(=O)CCCSc1nc2ccccc2s1,9,-13,64*,-9,-2,10,85*,57*,
Cc1ccc(Oc2ccc(OCC(=O)Nc3ccncc3)cc2)cc1,-6,-4,55*,nt,17,9,77*,50*,
O=C(N=C1SC2CS(=O)(=O)CC2N1c1ccc(Cl)cc1Cl)C1CC1 (configuration not stated),16,6,7,nt,6,21,nt,nt,
CC1C/C(=C/c2ccncc2)C(=O)/C(=C/c2ccncc2)C1 (configuration not stated),-55*,82*,94*,40,34,104*,nt,nt,Mdm2-MdmX confirm=100*
NC(=O)C(C(=O)/C=C/c1ccc(Cl)cc1)=C1SCCS1,4,34,-2,9,-12,61*,nt,nt,Mdm2-MdmX confirm=102*
CCC(=O)Nc1nc(C)c(-c2csc(Nc3ccc(C(=O)O)cc3)n2)s1,4,-1,11,nt,-8,-3,nt,nt,
CCC(OC(=O)c1ccc(S(C)(=O)=O)c([N+](=O)[O-])c1)C(=O)NC1C2CC3CC(C2)CC1C3 (configuration not stated),-74*,104*,81*,nt,74*,96*,18,105*,
COc1ccc(NC(=O)/C(C#N)=C/c2c(C)nn(-c3ccc(F)cc3)c2Cl)cc1Cl,-33,6,24,5,17,17,nt,nt,
CC(OC(=O)CCCSc1nc2ccccc2s1)C(=O)NC(N)=O (configuration not stated),3,-5,50*,12,-3,22,85*,63*,
CN(C)/C=C/c1c([N+](=O)[O-])c2ccc(O)cc2n1-c1ccccc1,-3,84*,28,3,-3,52*,nt,nt,Mdm2-MdmX confirm=90*
CSc1nc2ccc(S(=O)(=O)N(C)C)cc2s1,7,-22,-5,12,4,-18,nt,nt,
CC(=O)Nc1ccc(Nc2cc(C)nc3c(-c4ccccc4)cnn23)cc1,-10,19,53*,29,17,39,78*,93*,

# Screening data: PubChem, Sanford-Burnham Center for Chemical Genomics
